# According to PubChem BioAssay (NCATS):
# Records with an inconclusive call do not appear. Activity calls are given as the source filed them. Unless noted, calls follow the shape of the dose curve; as a rule, active = well fitted curve in the direction sought with a large enough effect; inconclusive = small, poorly fitted or top-dose-only effect, or another doubt; inactive = no such curve, though single readings can be large; an effect the other way counts as inactive or inconclusive.
# What was measured:
# [1] = target: Lysosomal acid glucosylceramidase (Homo sapiens) (UniProt P04062); experiment: Glucocerebrosidase-p2 (AID 348; in the data active = potency below about 10 µM; also: potency is read from the fitted curve at half-maximal effect); settings: purified GBA, blue fluorogenic substrate, 40 min
# Lysosomal acid glucosylceramidase (Homo sapiens), sequence (P04062 whole entry, looked up): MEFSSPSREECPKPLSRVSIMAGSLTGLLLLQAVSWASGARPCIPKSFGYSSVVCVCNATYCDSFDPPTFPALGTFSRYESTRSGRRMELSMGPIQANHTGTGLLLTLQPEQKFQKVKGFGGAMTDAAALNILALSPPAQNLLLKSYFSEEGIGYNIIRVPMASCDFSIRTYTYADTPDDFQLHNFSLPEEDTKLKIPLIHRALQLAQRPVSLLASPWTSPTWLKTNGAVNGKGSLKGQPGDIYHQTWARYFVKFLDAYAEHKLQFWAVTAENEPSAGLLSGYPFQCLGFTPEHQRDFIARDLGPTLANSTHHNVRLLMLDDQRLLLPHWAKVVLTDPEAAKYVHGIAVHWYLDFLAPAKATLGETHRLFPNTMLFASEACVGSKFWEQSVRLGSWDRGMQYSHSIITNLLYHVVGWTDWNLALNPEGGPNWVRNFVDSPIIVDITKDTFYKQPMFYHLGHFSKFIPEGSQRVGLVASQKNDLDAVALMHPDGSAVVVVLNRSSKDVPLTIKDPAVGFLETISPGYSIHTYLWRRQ
# Summary of the method: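 Compounds titrated from 0.6 nM upwards against 0.2 nM enzyme in pH 5.9 citric acid/KH2PO4, taurocholate, tween-20; blue fluorogenic substrate 80 uM, 40 min room temperature, stopped and read Ex 365/Em 440 for AC50.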
# [2] = AP1 Signaling Pathway (AID 357; active = well fitted curve in either direction with a large enough effect, not every such curve was filed as active;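 also: ME-180 reporter cells stimulated with EGF at its EC50 level; % is scaled to controls: 0 for no effect and ±100 for the full control effect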); settings: ME-180 AP-1-bla reporter, EGF-induced, beta-lactamase ratio, 5 h; at 7.69 µM (top of the series) unless noted
# Summary of the method: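 Modulation of EGF-driven AP-1 transcription was assessed with a beta-lactamase reporter in ME-180 cells. Compound and EC50 EGF were co-incubated 5 hours at 37 °C before 2.5-hour CCF4 loading at room temperature and dual-emission reading.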
# [3] = target: Cytochrome P450 1A2 (Homo sapiens) (UniProt P05177); experiment: p450-cyp1a2 (AID 410; calls by dose curve; also: potency is read from the fitted curve at half-maximal effect;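 as to activity change, negative = inhibition: -100% = full effect of reference inhibitor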); settings: recombinant CYP1A2, luciferin-ME demethylation, luminescence; series mostly up to 57 µM
# Cytochrome P450 1A2 (Homo sapiens), sequence (P05177 whole entry, looked up): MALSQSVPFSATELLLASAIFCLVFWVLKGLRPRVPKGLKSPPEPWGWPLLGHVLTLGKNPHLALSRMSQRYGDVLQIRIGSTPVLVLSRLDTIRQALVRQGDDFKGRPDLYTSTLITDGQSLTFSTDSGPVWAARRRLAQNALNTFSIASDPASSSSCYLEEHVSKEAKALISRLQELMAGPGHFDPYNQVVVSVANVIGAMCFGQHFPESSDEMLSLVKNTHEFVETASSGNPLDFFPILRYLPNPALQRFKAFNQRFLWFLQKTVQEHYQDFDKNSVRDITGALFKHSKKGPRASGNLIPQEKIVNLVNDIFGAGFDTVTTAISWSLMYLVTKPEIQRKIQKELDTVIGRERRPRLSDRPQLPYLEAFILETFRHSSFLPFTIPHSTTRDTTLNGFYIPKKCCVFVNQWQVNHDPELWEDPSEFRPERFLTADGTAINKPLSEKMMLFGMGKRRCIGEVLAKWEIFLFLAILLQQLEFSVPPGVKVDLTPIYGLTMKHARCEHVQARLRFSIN
# Summary of the method: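 Inhibition was calculated relative to 57 uM furafylline (full inhibition). The reaction used human CYP1A2 at 20nM with Luciferin-ME at its Km, 100uM, driven by an NADPH-regenerating system for 60 min at room temperature.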
# [4] = NFAT Signaling Pathway (AID 444; active = well fitted curve in either direction with a large enough effect, not every such curve was filed as active;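 also: carbachol stimulus at about its EC50 of 1 µM final; % is scaled to controls: 0 for no effect and ±100 for the full control effect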); settings: Jurkat NFAT-bla M1, carbachol, beta-lactamase ratio, 5 h; at 7.69 µM (top of the series) unless noted
# Summary of the method: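 Jurkat cells carrying an NFAT-driven β-lactamase reporter and co-transfected muscarinic M1 receptor were treated with compound plus carbachol (1 uM final, an EC50 level) for 5 h at 37 °C. CCF4 loading followed for 1 h at RT; 460/530 nm ratio gave %activity.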
# [5] = Stat Signaling Pathway (AID 446; active = well fitted curve in either direction with a large enough effect, not every such curve was filed as active;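 also: ME-180 cervical cancer cells given 40 pM IL-6 alongside compound; SIE-controlled beta-lactamase reporter measured as 460/530 nm FRET emission ratio; % is scaled to controls: 0 for no effect and ±100 for the full control effect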); settings: ME-180 SIE beta-lactamase reporter, IL-6 stimulated, 5 h; at 7.69 µM (top of the series) unless noted
# Summary of the method: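 ME-180 SIE-bla cells; overnight plating; cpd + IL-6 40 pM, 5 h, 37 C; LiveBLAzer 2.5 h RT; 460/530 nm emission ratio. Normalized to 300 pM IL-6 and 125 nM JAK inhibitor controls.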
# [6] = target: Glucocorticoid receptor (Homo sapiens) (UniProt P04150); experiment: GR-GFP Redistribution (AID 450;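 active = compounds whose dose series gives a full or clear partial fitted curve of increased nuclear translocation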; also: potency is read from the fitted curve at half-maximal effect); settings: U2OS GR-GFP nuclear translocation, laser cytometry, 2 h
# Glucocorticoid receptor (Homo sapiens), sequence (P04150 whole entry, looked up, the tested form may be a part): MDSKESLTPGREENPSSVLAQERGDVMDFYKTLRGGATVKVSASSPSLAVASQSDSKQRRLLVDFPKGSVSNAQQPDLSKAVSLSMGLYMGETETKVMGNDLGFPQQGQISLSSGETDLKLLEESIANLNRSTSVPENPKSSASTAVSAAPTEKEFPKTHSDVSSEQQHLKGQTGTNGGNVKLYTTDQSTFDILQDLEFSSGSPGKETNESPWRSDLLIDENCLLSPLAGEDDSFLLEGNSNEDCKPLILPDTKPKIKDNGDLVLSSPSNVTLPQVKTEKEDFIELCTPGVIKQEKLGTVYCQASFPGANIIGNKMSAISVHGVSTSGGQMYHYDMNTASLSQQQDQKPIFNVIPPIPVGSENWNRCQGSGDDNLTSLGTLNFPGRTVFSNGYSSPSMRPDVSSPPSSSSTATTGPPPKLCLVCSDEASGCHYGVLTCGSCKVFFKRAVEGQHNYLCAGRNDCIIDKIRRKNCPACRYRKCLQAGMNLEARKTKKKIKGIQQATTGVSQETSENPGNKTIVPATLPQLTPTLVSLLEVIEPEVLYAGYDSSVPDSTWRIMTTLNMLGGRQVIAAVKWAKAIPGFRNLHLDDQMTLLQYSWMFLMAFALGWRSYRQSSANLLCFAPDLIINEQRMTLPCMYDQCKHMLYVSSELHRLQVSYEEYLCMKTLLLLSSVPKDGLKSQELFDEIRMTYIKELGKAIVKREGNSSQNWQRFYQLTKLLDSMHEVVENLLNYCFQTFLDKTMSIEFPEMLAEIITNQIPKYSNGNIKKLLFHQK
# [7] = target: Glucocorticoid receptor (Homo sapiens) (UniProt P04150); experiment: GR-EFC Redistribution (AID 451; calls by dose curve; also: potency is read from the fitted curve at half-maximal effect); settings: CHO-K1 GR-EFC translocation, beta-gal luminescence, 2 h
# Summary of the method: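 CHO-K1 cells stably expressing nuclear-localized β-gal enzyme acceptor and GR fused C-terminally to the enzyme donor fragment; ligand-driven nuclear translocation restores β-gal by complementation. Compounds titrated up to 46 uM final, 2 h at 37 °C; luminescence read.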
# [8] = target: Mitogen-activated protein kinase 10 (Mus musculus) (UniProt Q61831); experiment: JNK3 AlphaScreen Assay (AID 530; active = well fitted curve in either direction with a large enough effect, not every such curve was filed as active;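 also: kinase came from lysate of stimulated human HepG2 cells; signal reports phosphorylation of biotinylated GST-cJun 1-79 at Ser73 with 10 µM ATP; % is scaled to controls: 0 for no effect and ±100 for the full control effect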); settings: JNK3 lysate, c-Jun phosphorylation; series mostly up to 57.1 µM
# Summary of the method: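 JNK3 came from HepG2 lysates pre-activated with IL-1beta and TNF-alpha and phosphorylated biotinylated GST-cJun (1-79) at 10 uM ATP, pH 7.6, room temperature. Compounds were titrated. AlphaScreen signal used anti-phospho-cJun (Ser73) antibody.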
# [9] = target: 3',5'-cyclic-AMP phosphodiesterase 4B (Homo sapiens) (UniProt Q07343); experiment: qHTS Assay for Inhibitors of PDE-IV (AID 607; active = well fitted activation curve with a large enough effect in the main read-out, with a control signal flat, not every such curve was filed as active; also: % of control where 0% means no effect); settings: HEK293 ACTOne CNG channel cells, membrane potential fluorescence; series mostly up to 22.9 µM
# 3',5'-cyclic-AMP phosphodiesterase 4B (Homo sapiens), sequence (Q07343 whole entry, looked up): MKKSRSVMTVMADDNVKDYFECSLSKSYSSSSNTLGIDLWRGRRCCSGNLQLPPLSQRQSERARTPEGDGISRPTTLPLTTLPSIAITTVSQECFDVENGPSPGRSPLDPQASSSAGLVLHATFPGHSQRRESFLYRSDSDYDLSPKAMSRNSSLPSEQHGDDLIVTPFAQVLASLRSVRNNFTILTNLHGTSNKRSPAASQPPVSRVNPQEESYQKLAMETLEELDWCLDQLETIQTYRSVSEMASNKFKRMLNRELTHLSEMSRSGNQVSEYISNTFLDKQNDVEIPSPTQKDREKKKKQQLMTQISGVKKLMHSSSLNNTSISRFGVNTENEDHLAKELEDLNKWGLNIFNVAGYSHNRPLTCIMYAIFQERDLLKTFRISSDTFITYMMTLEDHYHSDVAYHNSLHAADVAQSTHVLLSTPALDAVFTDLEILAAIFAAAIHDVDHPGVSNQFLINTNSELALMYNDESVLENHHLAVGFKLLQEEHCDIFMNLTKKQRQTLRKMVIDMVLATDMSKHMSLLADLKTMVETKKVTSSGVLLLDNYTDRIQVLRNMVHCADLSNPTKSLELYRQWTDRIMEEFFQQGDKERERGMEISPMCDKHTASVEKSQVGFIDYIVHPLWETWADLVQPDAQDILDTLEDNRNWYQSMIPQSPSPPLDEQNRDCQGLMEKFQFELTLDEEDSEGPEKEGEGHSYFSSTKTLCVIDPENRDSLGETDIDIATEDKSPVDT
# Summary of the method: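 ACTOne HEK293 cells carry a modified cAMP-gated CNG channel and express endogenous PDE4; plated 1000 cells/well, compounds up to 22.9 uM final. Membrane-potential dye fluorescence (ex 535/em 590) was read; parental cells received 10 uM forskolin + 100 uM RO 20-1724.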
# [10] = qHTS Assay for Lipid Storage Modulators (AID 1519; calls by dose curve); settings: Drosophila S3 cells, BODIPY lipid droplet/cell ratio, laser cytometry, cells loaded with oleic acid; for activity change, negative = inhibition: at 57.5 µM (top of the series)
# Summary of the method: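 Cells seeded at 5,000 per well were treated with compounds over a concentration series and loaded with oleic acid (400 uM, as added). Lipid droplet fluorescence (488 nm excitation, 500-530 nm channel) was read by laser-scanning cytometry and normalized to 20 uM Triacsin C.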
# [11] = target: Dual specificity protein kinase CLK4 (Homo sapiens) (UniProt Q9HAZ1); experiment: qHTS Assay for Inhibitors of CDC-like Kinase 4 (Kinase-Glo Assay) (AID 1770); settings: recombinant Clk4, Kinase-Glo ATP depletion luminescence; series mostly up to 66.7 µM; also: nearly all actives have a fitted effect of over 65% in size; also: potency is read from the fitted curve at half-maximal effect
# Dual specificity protein kinase CLK4 (Homo sapiens), sequence (Q9HAZ1 whole entry, looked up): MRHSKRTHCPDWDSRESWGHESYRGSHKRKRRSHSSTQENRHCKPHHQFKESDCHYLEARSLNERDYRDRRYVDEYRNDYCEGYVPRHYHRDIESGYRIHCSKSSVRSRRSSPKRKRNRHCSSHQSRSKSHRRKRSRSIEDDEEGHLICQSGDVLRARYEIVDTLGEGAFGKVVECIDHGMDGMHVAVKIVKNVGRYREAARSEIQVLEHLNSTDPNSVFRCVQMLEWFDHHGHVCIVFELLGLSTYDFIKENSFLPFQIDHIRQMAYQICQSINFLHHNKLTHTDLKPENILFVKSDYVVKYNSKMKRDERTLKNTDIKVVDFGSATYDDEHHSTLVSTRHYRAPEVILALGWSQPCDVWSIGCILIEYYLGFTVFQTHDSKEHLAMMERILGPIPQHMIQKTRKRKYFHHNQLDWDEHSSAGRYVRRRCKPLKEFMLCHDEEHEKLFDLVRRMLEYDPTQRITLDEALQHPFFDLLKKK
# Summary of the method: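 Substrate mix (RS peptide 100 uM, ATP 1 uM) dispensed, compound pinned in, then Clk4 added to 25 nM final. Incubated 4.5 h at RT; Kinase-Glo reagent added, luminescence read after 5 min.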
# [12] = target: Dual specificity protein kinase CLK4 (Homo sapiens) (UniProt Q9HAZ1); experiment: qHTS Assay for Inhibitors of CDC-like Kinase 4 (ADP-Glo Assay) (AID 1771); settings: recombinant CLK4, ADP-Glo luminescence; series mostly up to 80 µM; also: nearly all actives have a fitted effect of over 70% in size; also: potency is read from the fitted curve at half-maximal effect
# Summary of the method: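 Kinase reaction: Clk4 at 25 nM, RS repeat peptide substrate at 100 uM, ATP at 1 uM, 1 hr, room temperature. Product ADP detected as luciferase signal via ADP-Glo.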
# [13] = target: Dual specificity protein kinase CLK4 (Homo sapiens) (UniProt Q9HAZ1); experiment: qHTS Assay for Inhibitors of CDC-like Kinase 4 (ADP-FP Assay) (AID 1795); settings: Transcreener ADP fluorescence polarization; series mostly up to 50 µM; also: nearly all actives have a fitted effect of over 60% in size; also: potency is read from the fitted curve at half-maximal effect
# Summary of the method: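 Clk4 6.25 nM; RS peptide 100 uM; ATP 1 uM; 25 mM Tris pH 7.5, 10 mM MgCl2; 1 h reaction. ADP detected via antibody/orange tracer FP displacement; TG003 positive control.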
# [14] = target: Ubiquitin carboxyl-terminal hydrolase 1 (Homo sapiens) (UniProt O94782); experiment: Inhibitors of USP1/UAF1: Pilot qHTS (AID 504865); settings: purified USP1/UAF1, Ub-rhodamine cleavage fluorescence; series mostly up to 54.9 µM;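 also: rhodamine fluorescence freed from ubiquitin-rhodamine substrate followed over time; top concentration of the series differs between compounds; % is scaled to controls: 0 for no effect and ±100 for the full control effect; nearly all actives have a fitted effect of over 35% in size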
# Ubiquitin carboxyl-terminal hydrolase 1 (Homo sapiens), sequence (O94782 whole entry, looked up): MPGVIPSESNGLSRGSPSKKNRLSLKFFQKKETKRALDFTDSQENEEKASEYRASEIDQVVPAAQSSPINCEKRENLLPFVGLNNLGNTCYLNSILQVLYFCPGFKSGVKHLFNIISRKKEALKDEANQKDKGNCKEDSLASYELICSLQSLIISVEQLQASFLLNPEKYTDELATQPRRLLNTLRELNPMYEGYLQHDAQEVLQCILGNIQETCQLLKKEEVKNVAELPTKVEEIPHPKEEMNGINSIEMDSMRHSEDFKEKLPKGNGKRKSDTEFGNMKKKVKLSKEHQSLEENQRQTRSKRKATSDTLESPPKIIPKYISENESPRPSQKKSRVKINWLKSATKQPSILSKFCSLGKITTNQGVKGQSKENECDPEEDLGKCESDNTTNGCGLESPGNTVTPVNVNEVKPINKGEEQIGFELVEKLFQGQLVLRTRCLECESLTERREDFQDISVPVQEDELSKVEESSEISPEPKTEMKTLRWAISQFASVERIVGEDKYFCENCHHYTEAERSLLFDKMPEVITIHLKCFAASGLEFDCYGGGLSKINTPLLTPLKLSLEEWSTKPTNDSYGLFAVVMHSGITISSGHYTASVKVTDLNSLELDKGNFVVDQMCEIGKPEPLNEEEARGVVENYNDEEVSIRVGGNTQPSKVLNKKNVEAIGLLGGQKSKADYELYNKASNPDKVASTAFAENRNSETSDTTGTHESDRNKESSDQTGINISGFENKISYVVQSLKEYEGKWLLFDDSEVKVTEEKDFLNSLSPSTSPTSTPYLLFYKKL
# Summary of the method: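 In 50mM HEPES pH 7.8 containing 0.5mM EDTA, 1mM TCEP, 0.1 mg/ml BSA and 0.01% Tween-20, 1nM USP1/UAF1 is exposed to compound for 15 min, then Ub-Rho (150nM final) is added and fluorescence is read over time.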
# [15] = Primary qHTS for small molecule stabilizers of the endoplasmic reticulum resident proteome: Secreted ER Calcium Modulated Protein (SERCaMP) assay (AID 1508630); settings: SH-SY5Y GLuc-SERCaMP (Gaussia luciferase released on ER calcium loss) secretion, thapsigargin, luminescence; series mostly up to 38.4 µM; also: % is scaled to controls: 0 for no effect and ±100 for the full control effect
# Summary of the method: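 GLuc-SERCaMP-expressing SH-SY5Y cells, pretreated 16 h with compound, are challenged with thapsigargin to empty ER calcium stores; after 4 h, coelenterazine is added directly to the medium and luminescence is imaged.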
# [16] = target: Cytochrome P450 3A4 (Homo sapiens) (UniProt P08684); experiment: qHTS Assay for Activators of Cytochrome P450 3A4 (AID 885); settings: recombinant CYP3A4, Luciferin-PPXE luminescence, 60 min; series mostly up to 57.1 µM; also: nearly all actives have a fitted effect of over 65% in size; also: potency is read from the fitted curve at half-maximal effect
# Cytochrome P450 3A4 (Homo sapiens), sequence (P08684 whole entry, looked up): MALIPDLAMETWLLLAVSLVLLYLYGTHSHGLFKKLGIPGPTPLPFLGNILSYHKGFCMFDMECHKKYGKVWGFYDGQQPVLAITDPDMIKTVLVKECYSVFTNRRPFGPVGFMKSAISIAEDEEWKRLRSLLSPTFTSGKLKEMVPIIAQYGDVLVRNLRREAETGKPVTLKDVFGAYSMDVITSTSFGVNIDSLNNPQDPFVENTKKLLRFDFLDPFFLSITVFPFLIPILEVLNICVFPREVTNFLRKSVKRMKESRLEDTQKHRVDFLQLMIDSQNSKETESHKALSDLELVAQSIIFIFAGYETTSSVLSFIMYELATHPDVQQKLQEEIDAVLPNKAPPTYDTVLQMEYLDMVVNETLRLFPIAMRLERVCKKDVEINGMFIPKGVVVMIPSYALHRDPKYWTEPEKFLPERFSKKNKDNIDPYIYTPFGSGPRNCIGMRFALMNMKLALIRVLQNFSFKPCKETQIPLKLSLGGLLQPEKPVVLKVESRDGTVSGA
# Summary of the method: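 20nM CYP3A4 + 25uM Luciferin-PPXE (=KM), 200mM KPO4; cpd 10 min RT; NADPH regen, 60 min RT; stop w/ detection buffer, 20 min; luminescence. Normalized to 57 uM ketoconazole.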
# [17] = qHTS Assay for Identification of Small Molecule Agonists for Hypoxia Response Element Signaling Pathway (AID 914; active = well fitted activation curve with a large enough effect in the signal ratio, with a control signal flat, not every such curve was filed as active; the % refers to the signal ratio; also: % of control where 0% means no effect); settings: ME-180 (cervical carcinoma) HRE-bla reporter, beta-lactamase ratio, CoCl2, 17 h; activation: stronger effect = higher value
# Summary of the method: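 Positive modulation of EC50 CoCl2-induced hypoxia response element signaling is measured in ME-180 cells with a beta-lactamase reporter. Compounds are titrated, incubation runs 17 hours, and %Activity derives from the blue/green ratio.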
# [18] = measured here: cell count channel max response
# [19] = measured here: lipid channel max response
SMILES,Potency [1],"activity change, negative = inhibition [2]",Potency [3],"activity change, negative = inhibition [4]","activity, negative = inhibition [5]",Potency [6],Potency [7],outcome [8],Potency [9],"activity change, negative = inhibition [10]","max response [10, 18] [%]","max response [10, 19] [%]",Potency [11],Potency [12],Potency [13],Potency [14],Potency [15],Potency [16],activation [17]
Cc1nc2cnc(Oc3ccccc3)nc2n(C)c1=O,> 11.4 µM (inactive),-8.04% (inactive),12.6 µM (active),-5.98% (inactive),-10.2% (inactive),> 9.22 µM (inactive),> 46 µM (inactive),inactive,inactive,6.1% (inactive),14.9,19.9,inactive,inactive,inactive,inactive,inactive,,
Cc1nc2cnc(N(C)C)nc2n(CCC#N)c1=O,> 11.4 µM (inactive),-8.9% (inactive),10 µM (active),-13.7% (inactive),-1.16% (inactive),> 9.22 µM (inactive),> 46 µM (inactive),inactive,inactive,2.74% (inactive),4.56,5.95,inactive,inactive,inactive,inactive,inactive,,
CN(Cc1ccco1)c1cc(-c2ccoc2)ncn1,> 11.4 µM (inactive),-1.97% (inactive),inactive,-2.33% (inactive),18.1% (inactive),> 46 µM (inactive),> 46 µM (inactive),inactive,inactive,6.03% (inactive),18,23.3,inactive,inactive,inactive,inactive,inactive,,
Cn1c(=O)c(-c2cccc(C#N)c2)nc2cnc(Oc3ccccc3)nc21,> 11.4 µM (inactive),-13.9% (inactive),1.58 µM (active),-0.708% (inactive),1.85% (inactive),> 9.22 µM (inactive),> 46 µM (inactive),inactive,inactive,-3.03% (inactive),16.1,12.2,inactive,inactive,inactive,inactive,inactive,3.16 µM (active),
COCCNc1ncnc2ccc(-c3ccoc3)cc12,> 11.4 µM (inactive),-23.8% (inactive),15.8 µM (active),11.2% (inactive),-12.8% (inactive),> 46 µM (inactive),> 46 µM (inactive),inactive,inactive,0.0459% (inactive),6.14,3.39,0.891 µM (active),1 µM (active),0.224 µM (active),inactive,inactive,,
COCCn1c(=O)c(-c2ccccc2)nc2cnc(OC)nc21,> 11.4 µM (inactive),-2.69% (inactive),1 µM (active),-14.5% (inactive),-12.2% (inactive),> 9.22 µM (inactive),> 46 µM (inactive),inactive,inactive,5.61% (inactive),16.8,21.9,inactive,inactive,inactive,inactive,inactive,inactive,-14.2% (inactive)
